Results published in PubChem BioAssay (EPA / NIEHS).
Inconclusive results are not listed. The source made the active and inactive calls. How the source made its calls: active means hit-call score of the fitted dose curve at least 0.9, where 1 is the maximum; inconclusive means response in the unintended direction; inactive means score below 0.9.

Test: ACEA_ER_80hr: ACEA Biosciences xCELLigence Real-Time Cell Analysis on Estrogen Receptor Agonism for Proliferation (AID 2282667)
Settings: T47D proliferation, impedance (xCELLigence), 80 h
Outline: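 Real-time impedance growth kinetics of human T-47D breast cells read 80 h after dosing, gain-of-signal fitted relative to DMSO. Compounds: 1:4 serial series, top final concentration 100 uM, n = 2.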

Compound	outcome
CC1=CC(O)CC(C)(C)C1 (centres undefined)	inactive
O=c1cc[nH]cc1	inactive
C=CC(O)CCCCC (centres undefined)	inactive
O=C(OCc1ccccc1)c1ccccc1O	inactive
